Source: PubChem BioAssay
SENP6 inh – SENP6 protease inhibition. actives 1.8% (n = 330,000). inhibition, % at 10 µM. Recombinant SENP6 catalytic domain, aminoluciferin luminescence. Q9GZR1;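 active = inhibition above about 50% at the single tested dose, limit read from the data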;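 also: plate controls were DMSO wells with enzyme for no effect and DMSO wells lacking enzyme for full effect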
Platelet DG rel – modulates dense granule release in human platelets | inhibition, %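 (compounds screened at 7.5 µM in platelet-rich plasma)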 | human platelet-rich plasma, SFLLRN dense granule ATP release, luminescence | actives 0.22% (n = 300,000) | AID 1663;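 active = mean replicate score, as percent of positive control, at or above 50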
SENP7 inh – SENP7 protease inhibition. AID 434973. actives 1.5% (n = 330,000). Q9BQF6. recombinant SENP7, Z-RLRGG-aminoluciferin luminescence, 40 min. inhibition, % at 5 µM;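 active = inhibition above about 50% at the single test dose, limit read from the data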;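 also: plate controls were DMSO with enzyme for no effect and no enzyme buffer wells for full effect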
SENP8 block-1 – blocks human SENP8 cleavage of Nedd8 substrate | actives 0.64% (n = 360,000) | recombinant SENP8, Nedd8 substrate fluorescence | inhibition, % at 20 µM | Q96LD8 | AID 602440; in the data active = inhibition mostly above about 40%, no sharp cut-off; inactive = mostly below about 27%
Target sequence (Q96LD8 whole entry, looked up): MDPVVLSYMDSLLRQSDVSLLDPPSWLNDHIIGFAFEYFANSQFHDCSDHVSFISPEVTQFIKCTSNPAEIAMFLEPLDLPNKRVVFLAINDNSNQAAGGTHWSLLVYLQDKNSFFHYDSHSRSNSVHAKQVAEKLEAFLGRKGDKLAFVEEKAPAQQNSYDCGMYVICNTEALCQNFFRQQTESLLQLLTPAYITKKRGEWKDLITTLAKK
SENP8 block-2 – SENP8 protease inhibition; Q96LD8; purified SENP8, Z-RLRGG-aminoluciferin cleavage, luminescence; inhibition, % at 10 µM; actives 1.2% (n = 330,000); AID 2540; in the data active = inhibition above about 50%
SENP8 conf – human SENP8 inhibition, confirmed. shares compounds with SENP7 inh. inhibition, % at 12.5 µM. actives 40% (n = 6,200). Recombinant SENP8, Z-RLRGG-aminoluciferin luminescence, 60 min. AID 488912;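 active = mean inhibition across replicates above about 50%, limit read from the data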
SENP6 confirm – human SENP6 inhibition, confirmed | shares compounds with SENP7 inh | actives 58% (n = 6,200) | inhibition, % at 12.5 µM | recombinant SENP6, Z-RLRGG-aminoluciferin luminescence
SENP7 confirm – confirmation of human SENP7 protease inhibitors; shares compounds with SENP7 inh; recombinant SENP7, Z-RLRGG-aminoluciferin luminescence, 40 min; inhibition, % at 12.5 µM; actives 69% (n = 6,200)
Casp3 SENP sel – inhibits human caspase-3 in SENP selectivity test; shares compounds with SENP7 inh; purified caspase-3, Z-DEVD-aminoluciferin luminescence, 60 min; inhibition, % at 12.5 µM; actives 60% (n = 6,200);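 active = mean inhibition above about 50%, limit read from the data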;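 also: plate controls were enzyme with DMSO for no effect and wells without caspase-3 for full effect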
Target sequence (P42574 28-227 limits assumed): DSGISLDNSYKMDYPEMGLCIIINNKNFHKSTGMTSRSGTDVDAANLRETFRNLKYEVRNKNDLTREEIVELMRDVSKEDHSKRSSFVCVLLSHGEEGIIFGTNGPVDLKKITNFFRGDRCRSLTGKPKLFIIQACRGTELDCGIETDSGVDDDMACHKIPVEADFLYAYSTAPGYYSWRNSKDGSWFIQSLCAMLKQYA
SENP luc ctr – counter-screen for SENP inhibitors: luminescence interference; shares compounds with SENP7 inh; Pre-incubated SENP8/Z-RLRGG-aminoluciferin, luciferase luminescence interference; AID 488919; actives 39% (n = 6,200); inhibition, % at 12.5 µM;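 active = mean inhibition above about 50% when retested at one dose, limit read from the data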;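 also: plate controls were DMSO wells with completed reaction for no effect and substrate without enzyme for full effect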
Numbers without * were called inactive. Hits are enriched below; roughly 2.4% of the tested compounds scored in any of these assays.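 The calls were made as follows, unless noted: active = mean inhibition above about 50% in the one-dose retest (limit read from the data); inactive = the rest.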

Screening CCn1nc(C)c(CN2CCc3c([nH]c4ccccc34)C2c2ccc(F)c(OC)c2)c1C (configuration not stated) returned SENP6 inh -2, Platelet DG rel 0, SENP7 inh -9, SENP8 block-1 -126 and SENP8 block-2 -9.
CC(=O)OCC1CC(COC(C)=O)C(COC(C)=O)CC1COC(C)=O (configuration not stated) was read as SENP8 block-1 10.
For CC(C)S(=O)(=O)c1nsc2nc(=O)c(/C=C3\C=Nc4ccccc43)c(N)n12 the results were SENP6 inh 2, Platelet DG rel -1, SENP7 inh 12, SENP8 block-1 -138 and SENP8 block-2 7.
Screening COc1cc(/C=C/c2ccc3cccc(O)c3n2)ccc1O returned SENP6 inh 80*, Platelet DG rel -6, SENP7 inh 51*, SENP8 block-1 -282, SENP8 block-2 60*, SENP8 conf 71*, SENP6 confirm 75*, SENP7 confirm 92*, Casp3 SENP sel 43 and SENP luc ctr 82*.
`Cc1ccc(/C=N/Nc2ccc(C(=O)O)cc2)o1` gave SENP6 inh 92*, Platelet DG rel 33, SENP7 inh 71*, SENP8 block-1 -4, SENP8 block-2 78*, SENP8 conf 65*, SENP6 confirm 58*, SENP7 confirm 91*, Casp3 SENP sel 85* and SENP luc ctr 82*.
Screening COc1cccc(NC(=O)c2csc3c2CCCC3)c1 returned SENP6 inh 68*, Platelet DG rel 3, SENP7 inh 62*, SENP8 block-1 -3, SENP8 block-2 54*, SENP8 conf 59*, SENP6 confirm 59*, SENP7 confirm 87*, Casp3 SENP sel 49 and SENP luc ctr 25.
For COc1cccc(NC(=O)c2ccn(C)n2)c1 the results were SENP6 inh -47, Platelet DG rel 17, SENP7 inh -2, SENP8 block-1 21 and SENP8 block-2 -19.
For S=C(Nc1ccc(Cl)cc1)c1nc2ccccc2s1 the results were SENP6 inh 18, Platelet DG rel 1, SENP7 inh 57*, SENP8 block-1 31, SENP8 block-2 1, SENP8 conf 9, SENP6 confirm 7, SENP7 confirm 0, Casp3 SENP sel 5 and SENP luc ctr 2.
N=c1cc(C2(O)CCCCC2)n2c(nc3ccccc32)s1 was read as SENP6 inh 62*, Platelet DG rel 19, SENP7 inh 58*, SENP8 block-1 9, SENP8 block-2 26, SENP8 conf 43, SENP6 confirm 42, SENP7 confirm 80*, Casp3 SENP sel 62* and SENP luc ctr 54*.
COc1cccc(NC(=O)Nc2ccc3nc(C)c(C)nc3c2)c1 was read as SENP6 inh 54*, Platelet DG rel 21, SENP7 inh 46, SENP8 block-1 -283, SENP8 block-2 39, SENP8 conf 11, SENP6 confirm 36, SENP7 confirm 58*, Casp3 SENP sel 59* and SENP luc ctr 7.
For CCOc1ncccc1C(=O)OCC(=O)N(CC)c1ccccc1 the results were SENP6 inh -6, Platelet DG rel -1, SENP7 inh -1, SENP8 block-1 4 and SENP8 block-2 -5.
COc1ccc(-c2csc(C)n2)cc1Br was read as SENP6 inh -46, Platelet DG rel 7, SENP7 inh -1, SENP8 block-1 10 and SENP8 block-2 1.
Cc1ccc(/C=C(\C#N)c2nc3ccccc3[nH]2)s1 was read as SENP6 inh 23, Platelet DG rel -18, SENP7 inh 84*, SENP8 block-1 -22, SENP8 block-2 13, SENP8 conf 40, SENP6 confirm 31, SENP7 confirm 93*, Casp3 SENP sel 74* and SENP luc ctr 61*.
For O=C(Nc1ccc2c(c1)OCO2)Nc1ccccc1F the results were SENP6 inh 94*, Platelet DG rel inconclusive, SENP7 inh 99*, SENP8 block-1 1, SENP8 block-2 95*, SENP8 conf 96*, SENP6 confirm 98*, SENP7 confirm 102*, Casp3 SENP sel 97* and SENP luc ctr 68*.
Screening Cc1cnc(NC(=O)c2cc3ccccc3o2)s1 returned SENP6 inh 68*, Platelet DG rel 9, SENP7 inh 75*, SENP8 block-1 -18, SENP8 block-2 55*, SENP8 conf 38, SENP6 confirm 31, SENP7 confirm 61*, Casp3 SENP sel 51* and SENP luc ctr 36.
`COc1cc(-c2noc(C)c2C(=O)NCCc2ccccc2)cc(OC)c1OC` gave SENP6 inh -7, SENP7 inh -4, SENP8 block-1 5 and SENP8 block-2 4.
For NC(=O)c1ccsc1NC(=O)c1ccc2c(c1)CCCC2 the results were SENP6 inh 96*, Platelet DG rel 22, SENP7 inh 99*, SENP8 block-1 -178, SENP8 block-2 96*, SENP8 conf 97*, SENP6 confirm 97*, SENP7 confirm 101*, Casp3 SENP sel 96* and SENP luc ctr 67*.
Screening CC(=O)Nc1nc(C)c(C(C)=O)s1 returned SENP6 inh -5, Platelet DG rel -3, SENP7 inh -10, SENP8 block-1 10 and SENP8 block-2 -8.
`COc1ccc(Nc2ccc(Nc3ccc(OC)cc3)nn2)cc1` gave SENP6 inh -9, Platelet DG rel 1, SENP7 inh 12, SENP8 block-1 15 and SENP8 block-2 -1.
For O=C(Nc1ccc2c(c1)CCC2)c1ccc(Br)o1 the results were SENP6 inh 90*, Platelet DG rel 6, SENP7 inh 89*, SENP8 block-1 24, SENP8 block-2 79*, SENP8 conf 88*, SENP6 confirm 87*, SENP7 confirm 99*, Casp3 SENP sel 86* and SENP luc ctr 87*.
`CCC(C)c1ccc(NC(=O)c2ccco2)cc1` (configuration not stated) gave SENP6 inh 85*, Platelet DG rel 1, SENP7 inh 74*, SENP8 block-1 8, SENP8 block-2 70*, SENP8 conf 79*, SENP6 confirm 78*, SENP7 confirm 94*, Casp3 SENP sel 71* and SENP luc ctr 67*.
